Reference: PubChem BioAssay AID1159580 (chemical genetic matrix, 2015)
Among all 5,500 compounds or so, about 2,000 (36%) were called active. Inconclusive results (about 18%) are left out. Cut-off read from the data, not from the text of the source: active = normalized growth mostly below about 0.91 (no sharp cut-off); inconclusive = no clear call, values can overlap the other calls; inactive = mostly above about 0.92. This is one part of the list.

Experiment: chemical genetic growth profiling, strain panel (AID 1159580);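 note: tested at 20 µM; growth read once vehicle control cultures reached saturation at 30 °C; 1 = growth at the plate median or of vehicle wells; lower values mean less growth of the strain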
Conditions: S. cerevisiae deletion strains, growth OD

Measured: normalized growth

NC1CCN(O)C1=O (stereo not given)
inactive: locus YAL013W, strain DEP1, stronger effect = lower value 1.02 | locus YAL040C, strain CLN3, stronger effect = lower value 1.02 | locus YCL061C, strain MRC1 (second series), stronger effect = lower value 1.02 | locus YDR363W, strain ESC2, stronger effect = lower value 0.986 | locus YER002W, strain NOP16, stronger effect = lower value 1.01 | locus YGR078C, strain PAC10, stronger effect = lower value 1.02 | locus YNL175C, strain NOP13, stronger effect = lower value 1.01 | locus YNL197C, strain WHI3, stronger effect = lower value 0.997 | locus YNL224C, strain SQS1, stronger effect = lower value 1.02 | locus YOR083W, strain WHI5 (second series), stronger effect = lower value 0.985
